Source: PubChem BioAssay (Tox21)
Values without a mark were called inactive. Results filed as inconclusive are left out. Entries that show only a call come without a potency. The source made the active and inactive calls. Calls come from the whole dose curve; as a rule, active = well fitted curve in the direction sought with a large enough effect in the repeat runs; inconclusive = weak or mixed curves; inactive = no such curve, though single readings can be large; an effect the other way counts as inactive or inconclusive.

Key:
[1] = Human pregnane X receptor (PXR) small molecule agonists, qHTS cell viability counter screen (AID 1346977); note: nearly all actives have a fitted effect of over 50% in size; note: potency is the fitted concentration of half-maximal effect
Summary of the method: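 Viability counter screen: CellTiter-Fluor signal in PXR-Luc HepG2 cells, 24hr compound exposure, 37C, 5% CO2.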

[2] = Caspase-3/7 induction in HepG2 cells by small molecules, qHTS assay (AID 1346978); note: nearly all actives have a fitted effect of over 15% in size
Summary of the method: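 Wild-type HepG2 cells (2,000/well) were settled 5 h at 37 C, 5% CO2, then exposed to compounds in DMSO for 17 h. Caspase-3/7 activity was read by luminescence 30 min after adding Caspase-Glo 3/7 reagent at room temperature.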

[3] = Caspase-3/7 induction in CHO-K1 cells by small molecules, qHTS cell viability counter screen (AID 1346979); note: nearly all actives have a fitted effect of over 35% in size
Summary of the method: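 Viability readout by fluorescence (CellTiter-Fluor) on wild-type CHO-K1 cells exposed for 16hr at 37C and 5% CO2 to compounds delivered in DMSO; reagent incubated 1hr before reading.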

[4] = Caspase-3/7 induction in CHO-K1 cells by small molecules, qHTS assay (AID 1346980); note: nearly all actives have a fitted effect of over 15% in size
Summary of the method: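 Wild-type cells were seeded at 1,500 per well and settled 5 hr at 37 C, 5% CO2, then exposed to DMSO-dissolved compounds for 17 hr. Caspase-Glo 3/7 reagent was added, and luminescence was read after 30min at room temperature.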

[5] = Caspase-3/7 induction in HepG2 cells by small molecules, qHTS cell viability counter screen (AID 1346981); note: series mostly up to about 92 µM; nearly all actives have a fitted effect of over 30% in size
Summary of the method: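 Counter screen for cytotoxicity: HepG2 exposed 16 hr to compounds, then CellTiter-Fluor viability signal (fluorescence, 1 hr reagent incubation).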

[6] = molecular target: Nuclear receptor subfamily 1 group I member 2 (Homo sapiens) (UniProt O75469); test: Human pregnane X receptor (PXR) small molecule agonists, qHTS assay (AID 1346982); note: nearly all actives have a fitted effect of over 35% in size; note: potency is the fitted concentration of half-maximal effect
Summary of the method: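 Luminescence (ONE-Glo, 30 min RT) after 24 hr compound exposure of PXR-Luc HepG2 cells; cells rested 5 hr post-plating in 5% charcoal-stripped FBS medium.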

[7] = molecular target: Cytochrome P450 2D6 (Homo sapiens) (UniProt P10635); test: Cytochrome P450 Family 2 Subfamily D Member 6 (CYP2D6) small molecule antagonists: luciferase reporter qHTS assay (AID 1671196); note: nearly all actives have a fitted effect of over 50% in size; note: potency is the fitted concentration of half-maximal effect
Summary of the method: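 Inhibition of CYP2D6 was gauged by loss of luminescence, since light produced tracks the luciferin generated from a proluciferin substrate. A 10 min room-temperature preincubation preceded 1 h NADPH-supported turnover.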

[8] = molecular target: Cytochrome P450 2C9 (Homo sapiens) (UniProt P11712); test: Cytochrome P450 Family 2 Subfamily C Member 9 (CYP2C9) small molecule antagonists: luciferase reporter qHTS assay (AID 1671198); note: nearly all actives have a fitted effect of over 50% in size; note: potency is the fitted concentration of half-maximal effect
Summary of the method: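 CYP2C9 activity was measured with a P450-Glo proluciferin substrate. Enzyme–substrate mix was held with compound for 10 min at room temperature, then NADPH regeneration solution was added for 1 h at 37C. Luciferin product was read as luminescence.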

[9] = molecular target: Voltage-gated inwardly rectifying potassium channel KCNH2 (Homo sapiens) (UniProt Q12809); test: Human Ether-a-go-go-Related Gene (hERG) channel small molecule antagonists: fluorescence cell-based qHTS assay (AID 1671200); note: nearly all actives have a fitted effect of over 50% in size; note: potency is the fitted concentration of half-maximal effect
Summary of the method: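 Thallium served as the potassium surrogate; its influx into dye-loaded U2OS cells carrying the channel was measured by fluorescence over 2 min.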

[10] = molecular target: Cytochrome P450 3A4 (Homo sapiens) (UniProt P08684); test: Cytochrome P450 Family 3 Subfamily A Member 4 (CYP3A4) small molecule antagonists: luciferase reporter qHTS assay (AID 1671201)
Summary of the method: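 Relative luminescence units after 20 min with luciferin detection reagent served as read-out. Beforehand, CYP3A4 turned over a proluciferin substrate for 1 h at room temperature with NADPH regeneration, following 10 min compound preincubation.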

[11] = molecular target: Cytochrome P450 2C19 (Homo sapiens) (UniProt P33261); test: Cytochrome P450 Family 2 Subfamily C Member 19 (CYP2C19) small molecule antagonists: luciferase reporter qHTS assay (AID 1671197); note: nearly all actives have a fitted effect of over 65% in size; note: potency is the fitted concentration of half-maximal effect
Summary of the method: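 Enzyme-substrate mix with proluciferin substrate (P450-Glo CYP2C19 system) preincubated with compounds 10 min at room temperature; NADPH regeneration solution added, 37C for 1 h; detection reagent stops reaction, luminescence read after 20 min. Ketoconazole positive control.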

[12] = molecular target: Cytochrome P450 1A2 (Homo sapiens) (UniProt P05177); test: Cytochrome P450 Family 1 Subfamily A Member 2 (CYP1A2) small molecule antagonists: luciferase reporter qHTS assay (AID 1671199); note: nearly all actives have a fitted effect of over 50% in size; note: potency is the fitted concentration of half-maximal effect
Summary of the method: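 Signal from luciferin formed by CYP1A2 from a proluciferin substrate is read as luminescence, expressed in relative luminescence units. Compounds sit with enzyme 10 min, NADPH-driven reaction runs 1 h, all at room temperature.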

[13] = molecular target: Nuclear receptor subfamily 1 group I member 2 (Homo sapiens) (UniProt O75469); test: CYP3A4 induction through human pregnane X receptor (PXR) by small molecules, qHTS assay (AID 1346984); note: nearly all actives have a fitted effect of over 40% in size
Summary of the method: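 DPX-2 reporter cells; 24h cpd, 37C; Luciferin-IPA 3uM final x3h; One-Glo 30 min RT; lumi read.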

[14] = molecular target: Nuclear receptor subfamily 1 group I member 2 (Homo sapiens) (UniProt O75469); test: Human pregnane X receptor (PXR) activation by small molecules, qHTS assay (AID 1346985); note: nearly all actives have a fitted effect of over 40% in size; note: potency is the fitted concentration of half-maximal effect
Summary of the method: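 DPX-2 cells (HepG2 co-transfected with a PXR response element and a CYP3A4-promoter luciferase construct) were seeded at 2,000 per well, rested 5 hr at 37C, then exposed to DMSO-dissolved compounds for 24 hr. Activation was read as luciferase luminescence.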

[15] = molecular target: Nuclear receptor subfamily 1 group I member 2 (Rattus norvegicus) (UniProt Q9R1A7); test: Rat pregnane X receptor (rPXR) activation by small molecules, qHTS assay (AID 1346983); details: rPXR luciferase reporter cells, One-Glo luminescence, 24 h; max activation: hits give high values; note: nearly all actives have a fitted effect of over 20% in size
Summary of the method: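 Cell-based rPXR luciferase reporter assay, 2,000 cells per well, rested 5hr at 37 C before compound addition in DMSO, then 24 hr at 37 C. One-Glo reagent was added and luminescence read after 30 min at room temperature.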

Sequence of Voltage-gated inwardly rectifying potassium channel KCNH2 (Homo sapiens) (Q12809 whole entry, looked up): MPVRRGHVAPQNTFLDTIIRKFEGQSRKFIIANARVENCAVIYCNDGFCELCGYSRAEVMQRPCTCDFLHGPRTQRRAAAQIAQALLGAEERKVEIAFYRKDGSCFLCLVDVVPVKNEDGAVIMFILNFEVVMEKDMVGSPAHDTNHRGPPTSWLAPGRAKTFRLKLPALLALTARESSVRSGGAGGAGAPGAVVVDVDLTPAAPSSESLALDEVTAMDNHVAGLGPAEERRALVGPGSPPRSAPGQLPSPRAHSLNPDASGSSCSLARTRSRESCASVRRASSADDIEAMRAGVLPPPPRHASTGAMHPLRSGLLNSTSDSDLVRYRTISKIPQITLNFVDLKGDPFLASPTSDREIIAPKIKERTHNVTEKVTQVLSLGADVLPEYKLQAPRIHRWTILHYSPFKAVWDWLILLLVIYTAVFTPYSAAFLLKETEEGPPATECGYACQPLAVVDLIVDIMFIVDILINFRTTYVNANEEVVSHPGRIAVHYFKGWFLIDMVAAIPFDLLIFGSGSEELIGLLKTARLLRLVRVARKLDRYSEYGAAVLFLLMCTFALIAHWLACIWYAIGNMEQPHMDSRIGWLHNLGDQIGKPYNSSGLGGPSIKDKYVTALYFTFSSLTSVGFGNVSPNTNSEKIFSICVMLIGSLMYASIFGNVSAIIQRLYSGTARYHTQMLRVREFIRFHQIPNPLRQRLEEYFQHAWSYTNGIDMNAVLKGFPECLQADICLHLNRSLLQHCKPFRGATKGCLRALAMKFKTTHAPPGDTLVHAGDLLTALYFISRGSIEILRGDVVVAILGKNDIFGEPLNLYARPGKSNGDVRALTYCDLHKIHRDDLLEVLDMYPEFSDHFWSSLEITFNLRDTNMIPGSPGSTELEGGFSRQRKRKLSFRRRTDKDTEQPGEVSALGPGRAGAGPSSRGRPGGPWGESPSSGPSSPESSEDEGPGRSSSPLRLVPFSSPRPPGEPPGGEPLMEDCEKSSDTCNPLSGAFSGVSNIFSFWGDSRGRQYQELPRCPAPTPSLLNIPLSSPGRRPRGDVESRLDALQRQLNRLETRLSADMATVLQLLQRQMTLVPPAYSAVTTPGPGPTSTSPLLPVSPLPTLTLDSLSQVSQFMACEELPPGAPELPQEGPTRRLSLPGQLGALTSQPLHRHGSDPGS
Sequence of Nuclear receptor subfamily 1 group I member 2 (Homo sapiens) (O75469 whole entry, looked up): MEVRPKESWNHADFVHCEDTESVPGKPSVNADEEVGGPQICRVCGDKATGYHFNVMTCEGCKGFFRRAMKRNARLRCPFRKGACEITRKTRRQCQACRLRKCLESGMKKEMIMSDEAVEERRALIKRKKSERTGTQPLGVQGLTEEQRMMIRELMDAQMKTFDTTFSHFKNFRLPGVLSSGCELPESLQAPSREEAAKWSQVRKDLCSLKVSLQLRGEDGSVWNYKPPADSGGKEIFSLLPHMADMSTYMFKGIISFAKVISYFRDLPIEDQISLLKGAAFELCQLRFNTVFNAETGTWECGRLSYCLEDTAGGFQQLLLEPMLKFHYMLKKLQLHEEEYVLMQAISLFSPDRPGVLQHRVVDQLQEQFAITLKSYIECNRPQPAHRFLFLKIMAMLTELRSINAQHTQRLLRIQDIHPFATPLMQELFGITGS
Sequence of Cytochrome P450 2D6 (Homo sapiens) (P10635 whole entry, looked up): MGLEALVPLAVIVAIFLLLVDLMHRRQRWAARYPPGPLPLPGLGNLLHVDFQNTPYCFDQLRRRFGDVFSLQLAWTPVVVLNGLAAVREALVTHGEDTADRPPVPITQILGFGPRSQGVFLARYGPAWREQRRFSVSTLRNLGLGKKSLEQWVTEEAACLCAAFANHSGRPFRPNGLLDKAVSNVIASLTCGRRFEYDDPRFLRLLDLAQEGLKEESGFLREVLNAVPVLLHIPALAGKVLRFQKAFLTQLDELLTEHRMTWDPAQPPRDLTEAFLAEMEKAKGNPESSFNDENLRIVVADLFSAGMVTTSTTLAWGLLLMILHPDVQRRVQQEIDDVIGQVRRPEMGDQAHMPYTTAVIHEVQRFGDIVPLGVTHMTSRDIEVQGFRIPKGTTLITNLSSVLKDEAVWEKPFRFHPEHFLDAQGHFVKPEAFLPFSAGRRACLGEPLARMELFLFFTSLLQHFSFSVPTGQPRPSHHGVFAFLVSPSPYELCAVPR
Sequence of Cytochrome P450 1A2 (Homo sapiens) (P05177 whole entry, looked up): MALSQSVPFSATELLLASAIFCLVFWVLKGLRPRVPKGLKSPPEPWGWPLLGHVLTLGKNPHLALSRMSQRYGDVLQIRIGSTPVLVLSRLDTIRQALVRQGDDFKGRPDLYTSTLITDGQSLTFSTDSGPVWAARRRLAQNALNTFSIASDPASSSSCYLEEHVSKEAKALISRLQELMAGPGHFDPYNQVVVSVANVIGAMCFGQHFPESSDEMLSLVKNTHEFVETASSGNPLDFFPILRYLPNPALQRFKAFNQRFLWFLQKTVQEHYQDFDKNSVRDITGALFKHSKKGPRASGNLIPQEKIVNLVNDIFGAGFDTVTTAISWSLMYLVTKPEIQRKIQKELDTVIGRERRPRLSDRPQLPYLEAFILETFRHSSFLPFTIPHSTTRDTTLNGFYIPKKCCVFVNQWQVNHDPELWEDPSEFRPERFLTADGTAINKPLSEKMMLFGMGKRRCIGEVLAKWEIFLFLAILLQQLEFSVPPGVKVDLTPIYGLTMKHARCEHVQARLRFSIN
Sequence of Cytochrome P450 2C9 (Homo sapiens) (P11712 whole entry, looked up): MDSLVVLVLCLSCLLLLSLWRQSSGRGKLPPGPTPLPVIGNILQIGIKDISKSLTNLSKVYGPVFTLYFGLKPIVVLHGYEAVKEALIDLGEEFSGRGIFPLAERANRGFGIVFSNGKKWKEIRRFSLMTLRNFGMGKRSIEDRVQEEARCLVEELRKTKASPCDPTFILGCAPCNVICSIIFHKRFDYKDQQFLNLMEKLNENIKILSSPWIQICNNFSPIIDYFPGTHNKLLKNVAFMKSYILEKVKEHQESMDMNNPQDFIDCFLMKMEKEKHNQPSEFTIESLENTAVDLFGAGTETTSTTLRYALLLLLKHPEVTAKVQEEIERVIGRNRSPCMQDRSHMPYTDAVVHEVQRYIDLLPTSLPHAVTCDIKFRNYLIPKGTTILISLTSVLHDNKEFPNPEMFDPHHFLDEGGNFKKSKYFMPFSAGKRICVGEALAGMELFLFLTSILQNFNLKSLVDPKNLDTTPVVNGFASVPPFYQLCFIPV
Sequence of Cytochrome P450 2C19 (Homo sapiens) (P33261 whole entry, looked up): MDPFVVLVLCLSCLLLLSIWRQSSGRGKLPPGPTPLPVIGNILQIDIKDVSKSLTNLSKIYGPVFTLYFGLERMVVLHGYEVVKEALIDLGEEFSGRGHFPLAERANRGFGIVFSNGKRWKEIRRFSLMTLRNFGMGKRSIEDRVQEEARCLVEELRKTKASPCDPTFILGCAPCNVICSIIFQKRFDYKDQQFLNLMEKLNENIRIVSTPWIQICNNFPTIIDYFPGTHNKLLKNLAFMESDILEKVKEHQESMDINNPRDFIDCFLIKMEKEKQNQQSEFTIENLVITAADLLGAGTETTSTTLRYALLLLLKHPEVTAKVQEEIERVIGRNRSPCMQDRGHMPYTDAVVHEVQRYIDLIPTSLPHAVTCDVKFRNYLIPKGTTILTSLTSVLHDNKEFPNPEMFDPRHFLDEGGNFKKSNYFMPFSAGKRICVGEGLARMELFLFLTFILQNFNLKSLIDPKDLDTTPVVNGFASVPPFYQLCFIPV
Sequence of Cytochrome P450 3A4 (Homo sapiens) (P08684 whole entry, looked up): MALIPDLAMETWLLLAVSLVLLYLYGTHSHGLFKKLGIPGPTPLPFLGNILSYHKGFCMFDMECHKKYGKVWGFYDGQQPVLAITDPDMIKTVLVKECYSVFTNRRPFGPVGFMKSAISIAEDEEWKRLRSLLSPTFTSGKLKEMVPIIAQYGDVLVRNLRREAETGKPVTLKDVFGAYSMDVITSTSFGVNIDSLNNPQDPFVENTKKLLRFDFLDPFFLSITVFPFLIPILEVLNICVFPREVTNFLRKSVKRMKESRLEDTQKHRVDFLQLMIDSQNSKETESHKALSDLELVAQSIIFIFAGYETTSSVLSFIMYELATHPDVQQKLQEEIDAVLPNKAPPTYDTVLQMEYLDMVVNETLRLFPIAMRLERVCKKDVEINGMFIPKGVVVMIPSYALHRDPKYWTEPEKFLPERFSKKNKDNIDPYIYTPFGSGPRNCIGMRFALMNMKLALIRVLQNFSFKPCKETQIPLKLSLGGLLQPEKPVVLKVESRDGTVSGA
Sequence of Nuclear receptor subfamily 1 group I member 2 (Rattus norvegicus) (Q9R1A7 whole entry, looked up): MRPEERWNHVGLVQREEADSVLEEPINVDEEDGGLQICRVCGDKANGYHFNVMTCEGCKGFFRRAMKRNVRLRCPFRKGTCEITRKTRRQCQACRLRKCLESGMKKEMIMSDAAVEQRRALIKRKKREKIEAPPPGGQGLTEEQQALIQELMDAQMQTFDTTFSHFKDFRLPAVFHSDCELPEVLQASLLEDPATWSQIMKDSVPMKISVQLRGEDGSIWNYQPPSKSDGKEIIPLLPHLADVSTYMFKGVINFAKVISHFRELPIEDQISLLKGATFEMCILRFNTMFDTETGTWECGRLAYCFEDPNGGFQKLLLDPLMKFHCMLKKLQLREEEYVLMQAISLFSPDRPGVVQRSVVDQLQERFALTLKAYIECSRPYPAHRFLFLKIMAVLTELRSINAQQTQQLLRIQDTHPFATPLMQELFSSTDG

| Compound | Potency [1] | outcome [2] | Potency [3] | outcome [4] | outcome [5] | Potency [6] | Potency [7] | Potency [8] | Potency [9] | Potency [10] | Potency [11] | Potency [12] | Potency [13] | Potency [14] | max activation [15] [%] |
| --- | --- | --- | --- | --- | --- | --- | --- | --- | --- | --- | --- | --- | --- | --- | --- |
| CSc1ccc(C=O)cc1 | inactive | inactive | inactive | inactive | inactive | inactive | inactive | inactive | inactive | inactive |  |  |  |  |  |
| C#CC(O)CCCCC (centres undefined) | inactive | inactive | inactive | inactive | inactive | inactive |  | inactive | inactive | inactive |  |  |  |  |  |
| COc1cc(CCC(C)=O)ccc1O |  | inactive | inactive | inactive | inactive | inactive | inactive | inactive | inactive | inactive | inactive |  |  |  |  |
| CC1(C)SC(C)(C)SC(C)(C)S1 | inactive | inactive | inactive | inactive | inactive | inactive | inactive | inactive | inactive | inactive |  | inactive |  |  |  |
| COC(C(=O)O)c1ccccc1 (centres undefined) | inactive | inactive | inactive | inactive | inactive | inactive |  | inactive | inactive | inactive | inactive | inactive |  |  |  |
| c1cc(CN2CCCCC2)cc(OCCCNc2nc3ccccc3s2)c1 | 23.7 µM (active) | inactive |  | inactive |  | 5.31 µM (active) | 3.89 µM (active) | inactive | 8.49 µM (active) |  |  | inactive | inactive | 22.4 µM (active) |  |
| CCCCCCOC(=O)CC(CC(=O)OCCCCCC)(OC(=O)CCC)C(=O)OCCCCCC | inactive | inactive | inactive | inactive | inactive | inactive |  | 31.7 µM (active) | inactive |  | 39.9 µM (active) | inactive |  |  |  |
| O=C(O)c1ccccc1S | inactive | inactive | inactive | inactive | inactive | inactive |  |  | inactive | inactive | inactive | inactive |  |  |  |
| C=C(C)C(=O)NCCC[N+](C)(C)C | inactive | inactive | inactive | inactive | inactive | inactive | inactive | inactive | inactive | inactive |  |  |  |  |  |
| C/C=C1\C(=O)C[C@H]2[C@@H]3CCC4=CC(=O)CC[C@]4(C)[C@H]3CC[C@]12C | inactive | inactive |  | inactive | inactive |  | inactive | 15.6 µM (active) |  | inactive | 6.2 µM (active) | inactive |  |  |  |
| N[C@@H](CS)C(=O)O | inactive | inactive | inactive | inactive | inactive | inactive |  |  | inactive | inactive |  | inactive |  |  |  |
| O=Cc1ccccc1[N+](=O)[O-] | inactive | inactive | inactive | inactive | inactive | inactive |  |  | inactive | inactive |  | 31.7 µM (active) |  |  |  |
| Cc1cc(C)cc(OCC2CNC(=O)O2)c1 (centres undefined) | inactive | inactive | inactive |  | inactive | inactive |  | inactive | inactive | inactive | inactive |  | inactive | inactive | -2.51 |
| CCOC(=O)Nc1ccc2c(c1)N(C(=O)CCN1CCOCC1)c1ccccc1S2 | inactive | inactive | inactive | inactive | inactive | 7.5 µM (active) |  | 15.5 µM (active) | inactive |  | 7.76 µM (active) | inactive |  |  |  |
| Nc1cc(N)cc(C(=O)O)c1 | inactive | inactive | inactive | inactive | inactive | 34.4 µM (active) | 35.6 µM (active) |  | inactive | inactive |  | inactive |  |  |  |
| C=C(C)[C@H]1CC=C(C)CC1 | inactive | inactive | inactive |  | inactive | 61.1 µM (active) |  | inactive | inactive | inactive | inactive |  |  |  |  |
| O=[N+]([O-])c1ccc(Oc2ccc([N+](=O)[O-])cc2)cc1 | inactive | inactive | inactive | inactive | inactive | inactive |  |  | 39.8 µM (active) | inactive | 1.82 µM (active) | inactive |  |  |  |
| NC(=O)Nc1nc2ccccc2[nH]1 | inactive | inactive | inactive |  | inactive | inactive | 31.5 µM (active) |  | inactive | inactive | 39.6 µM (active) | 39.6 µM (active) |  |  |  |
